“And” between values parts separate entries of the source, which are not always exact repeats. Equal entries are not always repeated. Records with an inconclusive call do not appear. A number with no mark means an inactive call. The call rests on the fitted dose curve; in most records, active means well fitted curve in either direction with a large enough effect (not every such curve was filed as active); inconclusive means small, poorly fitted or top-dose-only effect, or another doubt; inactive means flat fitted curve, though single readings scatter.
On the % scale 0 is the no-effect control and ±100 the full control effect.

One test can be described thus: Stat Signaling Pathway (AID 446).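 Further: ME-180 cervical cancer cells given 40 pM IL-6 alongside compound; SIE-controlled beta-lactamase reporter measured as 460/530 nm FRET emission ratio.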 To be noted: ME-180 SIE beta-lactamase reporter, IL-6 stimulated, 5 h; at 7.69 µM (top of the series). Put shortly: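 Compound effects on IL-6-induced STAT reporter activity were measured in ME-180 cells. After overnight culture, cells were co-treated with 40 pM IL-6 for 5 hrs before beta-lactamase substrate loading at room temperature.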
In the case of `CN1[C@@H]2CC[C@H]1CC(OC(c1ccccc1)c1ccccc1)C2` (some centres undefined), the activity, negative = inhibition is 0.0599%.
On the same count and under the same terms, to `NCCSSCCN` belongs -10%; to `O=C(O)CC[C@@H](C(=O)O)N1C(=O)c2ccccc2C1=O`, 3.89%.

Staying with this test, now noted: ME-180 SIE beta-lactamase reporter, IL-6 stimulated, 5 h; at 17.2 µM (top of the series).
Consider `O=C(O)Cc1ccc(-c2ccccc2)cc1`, for which the activity, negative = inhibition is -10.3% and 7.71%.
The same measure, in the same setting: to `Nc1nc(Cl)nc2c1ncn2[C@@H]1O[C@H](CO)[C@@H](O)[C@H]1O` belongs 24.3%.
Still for that read-out and setting: to `N#C/C(=C\c1ccc(O)c(O)c1)C(=O)NCCCc1ccccc1` belongs -22.9%; to `CC(C)Cc1ccc([C@H](C)C(=O)O)cc1`, -0.514%.
Same read-out and setting: with `Cc1nc2sccn2c(=O)c1CCN1CCC(=C(c2ccccc2)c2ccc(F)cc2)CC1` the figure was -13.7%.
Take `CCOc1ccc2nc(S(N)(=O)=O)sc2c1`: the activity, negative = inhibition is 12.3%.
As for `OC[C@H]1O[C@@H](n2cnc3c(Nc4ccccc4)ncnc32)[C@H](O)[C@@H]1O`, the activity, negative = inhibition was 17.7%.
Same read-out and setting: to `Nc1ccc(C(=O)O)c(O)c1` belongs 7.35% and -0.89%.
Still for that read-out and setting: with `COc1ccc(/C=C/C(=O)Nc2ccccc2C(=O)O)cc1OC` the figure was -24.7%; with `OC[C@H]1O[C@@H](n2cnc3c(NC4CCCC4)ncnc32)[C@H](O)[C@@H]1O`, 15.8%; with `CN1[C@@H](CC(=O)c2ccccc2)CCC[C@H]1C[C@H](O)c1ccccc1`, 5.71%.
Same read-out and setting: to `CNCC[C@H](Oc1ccc(C(F)(F)F)cc1)c1ccccc1` belongs -1.77%; to `O=c1[nH]c2ccccc2n1CCCN1CCN(C(c2ccccc2)c2ccccc2)CC1`, -2.06%.

Still in this test, the particulars now being: ME-180 (cervical carcinoma) SIE beta-lactamase reporter, IL-6 stimulated, 5 h; at 38 µM (top of the series).
Turning to `COc1cccc(C(=O)NCCN2CCN(c3ccc(Cl)cc3)CC2)c1`, the activity, negative = inhibition is 0.921%.
Same read-out and setting: to `Fc1ccc(C(OCCCc2cnc[nH]2)c2ccc(F)cc2)cc1` belongs 27.8%; to `Ic1ccc(N2CCN(Cc3c[nH]c4ncccc34)CC2)cc1`, -23%; to `O=C(O)c1cc(=O)c2c(Cl)cc(Cl)cc2[nH]1`, 15.7%.
For the compound `COc1ccccc1N1CCN(CCCCNS(=O)(=O)c2cccc3c(N(C)C)cccc23)CC1`, the activity, negative = inhibition is -7.18%.
For the compound `Clc1ccc(N2CCN(Cc3c[nH]c4ncccc34)CC2)cc1`, the activity, negative = inhibition is -44.5%.
As for `CN1[C@@H]2CC[C@H]1CC(OC(c1ccccc1)c1ccccc1)C2` (some centres undefined), the activity, negative = inhibition was -14.8%.
In the case of `CN=c1nc(-c2ccccc2)n(-c2ccccc2)s1`, the activity, negative = inhibition was 8.46%.
Still for that read-out and setting: with `O=C(Nc1cccc(C(=O)Nc2ccc(S(=O)(=O)O)c3cc(S(=O)(=O)O)cc(S(=O)(=O)O)c23)c1)Nc1cccc(C(=O)Nc2ccc(S(=O)(=O)O)c3cc(S(=O)(=O)O)cc(S(=O)(=O)O)c23)c1` the figure was -0.505%.
Still for that read-out and setting: with `NCCCCCCCCCCN` the figure was -2.37%; with `NCCSSCCN`, -21.5%.
Still for that read-out and setting: to `N#C/C(=C\c1ccc(O)c(O)c1)C(=O)NCCCc1ccccc1` belongs -10.2%; to `CC(C)Cc1ccc([C@H](C)C(=O)O)cc1`, -0.822% and 26.9%.
As for `O=c1[nH]c2cc(Cl)c(Cl)cc2[nH]c1=O`, the activity, negative = inhibition was -0.584%.
Same read-out and setting: with `Cc1nc2sccn2c(=O)c1CCN1CCC(=C(c2ccccc2)c2ccc(F)cc2)CC1` the figure was 13.4%.
The same measure, in the same setting: with `NC(N)=NC(=O)c1nc(Cl)c(N2CCCCCC2)nc1N` the figure was 1%.
In the case of `O=C1NC(O)=NC1(c1ccccc1)c1ccccc1`, the activity, negative = inhibition is -6.76%.
Same read-out and setting: to `CN1CCc2cc(NC(=O)Nc3cccnc3)ccc21` belongs 4.31%.
Still for that read-out and setting: with `CN(C)c1nc(N)c(C(=O)N=C(N)N)nc1Cl` the figure was 19%; with `O=C(O)c1cc([N+](=O)[O-])ccc1NCCCc1ccccc1`, -16.2%.
Same read-out and setting: with `CCCN(CC1CC1)c1nc(C)nc(Nc2c(Cl)cc(Cl)cc2Cl)c1Cl` the figure was -12.8%; with `NCCCS(=O)(=O)O`, -2.17%; with `CNCC[C@H](Oc1ccc(C(F)(F)F)cc1)c1ccccc1`, -30.6% and 21.5%.
Turning to `O=C(O)CC[C@@H](C(=O)O)N1C(=O)c2ccccc2C1=O`, the activity, negative = inhibition is 0.0495%.
`O=C(c1cc(O)c(O)c([N+](=O)[O-])c1)c1ccccc1F`: the activity, negative = inhibition is -12.2%.
Turning to `CN1CCc2ccccc2Cc2[nH]c3ccccc3c2CC1`, the activity, negative = inhibition was -13.2%.
On to `O=c1[nH]c2cc([N+](=O)[O-])c([N+](=O)[O-])cc2[nH]c1=O`, for which the activity, negative = inhibition was 21%.
In the case of `N#C/C(=C\c1c[nH]c2ccccc12)C(=O)c1ccc(O)c(O)c1`, the activity, negative = inhibition is -11%.

The values are drawn from PubChem BioAssay (NCATS).
